# Measured values reported in publication PMC7862700, “An all-to-all approach to the identification of sequence-specific readers for epigenetic DNA modifications on cytosine”.
# What was measured:
# Assay in all cases: DAPPL (digital affinity profiling via proximity ligation, sequencing); 10 mM Tris-HCl pH 7.5, 50 mM NaCl, 1 mM DTT, 4% glycerol, room temperature, 30 min; GST-TFs on glutathione beads, 16-mer random dsDNA library, 0.1% formaldehyde crosslink after washing; high values mean tight binding
# FLI1 = target: T1, FLI1 (Homo sapiens, UniProt Q01543 1-452); conditions: protein: recombinant; tags: N-terminal GST; dsDNA, one strand shown
# T1 sequence: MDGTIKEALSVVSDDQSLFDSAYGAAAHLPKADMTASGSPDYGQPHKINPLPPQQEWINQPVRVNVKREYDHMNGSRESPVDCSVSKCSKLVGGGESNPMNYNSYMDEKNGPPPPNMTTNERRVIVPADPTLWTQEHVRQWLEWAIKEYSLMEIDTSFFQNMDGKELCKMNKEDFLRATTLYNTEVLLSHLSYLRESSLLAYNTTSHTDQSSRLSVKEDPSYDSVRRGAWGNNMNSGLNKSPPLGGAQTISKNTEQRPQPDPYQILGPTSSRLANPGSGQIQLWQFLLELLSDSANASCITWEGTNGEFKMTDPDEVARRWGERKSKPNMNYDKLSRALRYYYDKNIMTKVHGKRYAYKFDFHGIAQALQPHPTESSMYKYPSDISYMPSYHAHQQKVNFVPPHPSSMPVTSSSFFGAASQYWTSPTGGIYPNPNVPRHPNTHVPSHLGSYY
# Procedure, shortened: (§1)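 In yeast, human transcription factors were expressed with a GST fusion, then pulled down on glutathione beads and given DNA barcodes. Pooled with a tag-only sample, they were exposed to 200 nmole of a 16-mer random double-stranded DNA library (Tris/NaCl/DTT/glycerol buffer, room temperature, 30 min), washed, crosslinked with 0.1% formaldehyde, proximity-ligated using BsaI/T4 ligase for 1 h at 37 °C, PCR-amplified and read on an Illumina NextSeq500. Each hexamer's frequency of reads for a factor, divided by the matching frequency for the tag-only sample, gives the binding signal.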
# ELK1 = target: T2, ELK1 (Homo sapiens, UniProt P19419 1-428); conditions: protein: recombinant; tags: N-terminal GST; dsDNA, one strand shown
# T2 sequence: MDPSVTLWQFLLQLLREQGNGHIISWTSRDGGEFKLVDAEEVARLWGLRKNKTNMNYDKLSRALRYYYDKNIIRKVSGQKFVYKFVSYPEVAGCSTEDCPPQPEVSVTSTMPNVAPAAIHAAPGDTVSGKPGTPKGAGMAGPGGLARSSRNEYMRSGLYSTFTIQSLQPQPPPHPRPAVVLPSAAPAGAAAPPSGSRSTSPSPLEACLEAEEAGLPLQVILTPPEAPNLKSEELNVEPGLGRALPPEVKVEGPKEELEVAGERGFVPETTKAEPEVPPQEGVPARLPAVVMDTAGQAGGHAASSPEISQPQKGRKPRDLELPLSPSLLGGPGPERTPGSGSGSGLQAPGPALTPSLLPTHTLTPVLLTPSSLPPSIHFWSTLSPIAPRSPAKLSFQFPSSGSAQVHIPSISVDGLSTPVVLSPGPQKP
# Procedure, shortened: as §1
# GABPA = target: T3, GABPA (Homo sapiens, UniProt Q06546 1-454); conditions: protein: recombinant; tags: N-terminal GST; dsDNA, one strand shown
# T3 sequence: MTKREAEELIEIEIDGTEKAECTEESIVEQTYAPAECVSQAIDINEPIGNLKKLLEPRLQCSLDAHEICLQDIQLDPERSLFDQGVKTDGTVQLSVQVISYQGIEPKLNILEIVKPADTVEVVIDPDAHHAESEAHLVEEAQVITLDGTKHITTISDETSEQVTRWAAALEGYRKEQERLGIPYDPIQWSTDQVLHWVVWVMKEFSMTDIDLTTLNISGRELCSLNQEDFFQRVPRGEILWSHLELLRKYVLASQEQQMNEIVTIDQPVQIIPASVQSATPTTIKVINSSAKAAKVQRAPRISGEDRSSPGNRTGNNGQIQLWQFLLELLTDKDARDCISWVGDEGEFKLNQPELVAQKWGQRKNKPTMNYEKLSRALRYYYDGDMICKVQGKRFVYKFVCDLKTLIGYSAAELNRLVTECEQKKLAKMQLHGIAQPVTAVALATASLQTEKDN
# Procedure, shortened: as §1
# ERG = target: T4, ERG (Homo sapiens, UniProt P11308 1-479); conditions: protein: recombinant; tags: N-terminal GST; dsDNA, one strand shown
# T4 sequence: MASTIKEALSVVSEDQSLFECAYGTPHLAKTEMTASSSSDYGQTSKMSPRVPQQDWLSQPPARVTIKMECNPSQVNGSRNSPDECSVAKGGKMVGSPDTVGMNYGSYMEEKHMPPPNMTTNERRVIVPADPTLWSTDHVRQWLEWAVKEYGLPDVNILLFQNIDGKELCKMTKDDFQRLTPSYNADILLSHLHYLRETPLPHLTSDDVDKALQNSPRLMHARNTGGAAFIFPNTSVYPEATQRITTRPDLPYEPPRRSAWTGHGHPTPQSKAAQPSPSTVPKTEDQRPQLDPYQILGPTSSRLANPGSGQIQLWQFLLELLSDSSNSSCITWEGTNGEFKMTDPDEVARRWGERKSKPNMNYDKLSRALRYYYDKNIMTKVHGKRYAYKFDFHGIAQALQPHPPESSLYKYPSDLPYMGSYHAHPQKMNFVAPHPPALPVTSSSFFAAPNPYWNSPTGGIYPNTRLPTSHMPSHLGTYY
# Procedure, shortened: as §1
# ELF1 = ELF1 (Homo sapiens, UniProt P32519 1-619); conditions: protein: recombinant; tags: N-terminal GST; dsDNA, one strand shown
# Procedure, shortened: as §1
# EHF = target: T5, EHF (Homo sapiens, UniProt Q9NZC4 1-300); conditions: protein: recombinant; tags: N-terminal GST; dsDNA, one strand shown
# T5 sequence: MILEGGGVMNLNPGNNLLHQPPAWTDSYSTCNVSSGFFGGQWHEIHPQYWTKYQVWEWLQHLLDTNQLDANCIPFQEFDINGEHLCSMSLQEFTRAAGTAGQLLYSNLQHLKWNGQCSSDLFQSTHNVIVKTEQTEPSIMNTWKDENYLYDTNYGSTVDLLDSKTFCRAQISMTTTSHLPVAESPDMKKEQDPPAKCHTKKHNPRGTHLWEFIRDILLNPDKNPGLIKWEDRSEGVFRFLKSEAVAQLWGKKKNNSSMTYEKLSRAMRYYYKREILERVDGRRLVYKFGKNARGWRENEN
# Procedure, shortened: as §1
# SPI1 = SPI1 (Homo sapiens, UniProt P17947 1-270); conditions: protein: recombinant; tags: N-terminal GST; dsDNA, one strand shown
# Procedure, shortened: as §1
# SPIB = SPIB (Homo sapiens, UniProt Q01892 1-262); conditions: protein: recombinant; tags: N-terminal GST; dsDNA, one strand shown
# Procedure, shortened: as §1
# ELK3 = target: T6, ELK3 (Homo sapiens, UniProt P41970 1-407); conditions: protein: recombinant; tags: N-terminal GST; dsDNA, one strand shown
# T6 sequence: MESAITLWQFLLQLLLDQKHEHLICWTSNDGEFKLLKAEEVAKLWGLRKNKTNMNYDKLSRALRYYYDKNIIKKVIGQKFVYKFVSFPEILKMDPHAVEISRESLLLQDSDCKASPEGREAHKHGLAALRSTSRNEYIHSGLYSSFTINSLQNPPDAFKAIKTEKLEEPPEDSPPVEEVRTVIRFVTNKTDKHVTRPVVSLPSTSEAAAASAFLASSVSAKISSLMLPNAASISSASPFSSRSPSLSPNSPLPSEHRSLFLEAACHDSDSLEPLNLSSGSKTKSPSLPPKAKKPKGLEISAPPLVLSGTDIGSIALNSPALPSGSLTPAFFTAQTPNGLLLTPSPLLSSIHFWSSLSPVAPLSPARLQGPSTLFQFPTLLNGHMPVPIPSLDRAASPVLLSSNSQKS
# Procedure, shortened: as §1
# FEV = target: T7, FEV (Homo sapiens, UniProt Q99581 1-238); conditions: protein: recombinant; tags: N-terminal GST; dsDNA, one strand shown
# T7 sequence: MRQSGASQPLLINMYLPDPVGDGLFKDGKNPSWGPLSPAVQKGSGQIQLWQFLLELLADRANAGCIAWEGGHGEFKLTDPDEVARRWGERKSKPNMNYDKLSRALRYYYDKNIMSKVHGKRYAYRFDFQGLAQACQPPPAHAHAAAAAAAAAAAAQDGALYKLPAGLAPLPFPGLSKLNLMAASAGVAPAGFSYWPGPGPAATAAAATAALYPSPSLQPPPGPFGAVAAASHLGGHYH
# Procedure, shortened: as §1
# ETV5 = ETV5 (Homo sapiens, UniProt P41161 1-510); conditions: protein: recombinant; tags: N-terminal GST; dsDNA, one strand shown
# Procedure, shortened: as §1
# HSF1 = HSF1 (Homo sapiens, UniProt Q00613 1-529); conditions: protein: recombinant; tags: N-terminal GST; chain copies: 3; dsDNA, one strand shown
# Procedure, shortened: as §1
# SPIC = target: T8, SPIC (Homo sapiens, UniProt Q8N5J4 1-248); conditions: protein: recombinant; tags: N-terminal GST; dsDNA, one strand shown
# T8 sequence: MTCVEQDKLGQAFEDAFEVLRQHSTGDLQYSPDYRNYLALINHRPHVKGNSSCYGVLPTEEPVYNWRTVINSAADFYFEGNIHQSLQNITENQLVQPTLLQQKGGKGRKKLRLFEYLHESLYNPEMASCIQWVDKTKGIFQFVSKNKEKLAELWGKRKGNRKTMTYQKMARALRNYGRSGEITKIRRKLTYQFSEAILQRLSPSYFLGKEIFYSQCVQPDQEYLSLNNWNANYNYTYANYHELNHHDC
# Procedure, shortened: as §1
# ELF4 = ELF4 (Homo sapiens, UniProt Q99607 1-663); conditions: protein: recombinant; tags: N-terminal GST; dsDNA, one strand shown
# Procedure, shortened: as §1
# ELK4 = target: T9, ELK4 (Homo sapiens, UniProt P28324-2 1-405); conditions: protein: recombinant; tags: N-terminal GST; dsDNA, one strand shown
# T9 sequence: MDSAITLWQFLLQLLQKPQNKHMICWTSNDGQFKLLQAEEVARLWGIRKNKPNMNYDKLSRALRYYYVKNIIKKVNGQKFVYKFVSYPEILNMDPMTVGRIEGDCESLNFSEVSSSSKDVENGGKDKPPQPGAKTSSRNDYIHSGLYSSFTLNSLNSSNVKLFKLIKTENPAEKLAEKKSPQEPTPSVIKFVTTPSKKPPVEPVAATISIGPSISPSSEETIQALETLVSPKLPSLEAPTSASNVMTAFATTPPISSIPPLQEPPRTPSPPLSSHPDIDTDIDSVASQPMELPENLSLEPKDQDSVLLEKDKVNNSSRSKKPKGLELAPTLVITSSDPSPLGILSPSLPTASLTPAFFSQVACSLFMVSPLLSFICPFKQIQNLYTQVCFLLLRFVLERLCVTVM
# Procedure, shortened: as §1
# ETV2 = target: T10, ETV2 (Homo sapiens, UniProt O00321 1-342); conditions: protein: recombinant; tags: N-terminal GST; dsDNA, one strand shown
# T10 sequence: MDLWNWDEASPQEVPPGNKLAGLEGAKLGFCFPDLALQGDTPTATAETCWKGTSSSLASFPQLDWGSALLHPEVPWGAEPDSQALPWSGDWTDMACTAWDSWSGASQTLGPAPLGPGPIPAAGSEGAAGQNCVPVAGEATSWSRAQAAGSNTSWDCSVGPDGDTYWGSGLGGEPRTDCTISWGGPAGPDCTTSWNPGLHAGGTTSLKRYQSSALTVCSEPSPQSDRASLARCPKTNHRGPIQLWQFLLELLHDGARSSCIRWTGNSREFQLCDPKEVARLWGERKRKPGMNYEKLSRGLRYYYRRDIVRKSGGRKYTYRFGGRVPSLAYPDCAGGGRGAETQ
# Procedure, shortened: as §1
# ELF3 = target: T11, ELF3 (Homo sapiens, UniProt P78545 1-371); conditions: protein: recombinant; tags: N-terminal GST; dsDNA, one strand shown
# T11 sequence: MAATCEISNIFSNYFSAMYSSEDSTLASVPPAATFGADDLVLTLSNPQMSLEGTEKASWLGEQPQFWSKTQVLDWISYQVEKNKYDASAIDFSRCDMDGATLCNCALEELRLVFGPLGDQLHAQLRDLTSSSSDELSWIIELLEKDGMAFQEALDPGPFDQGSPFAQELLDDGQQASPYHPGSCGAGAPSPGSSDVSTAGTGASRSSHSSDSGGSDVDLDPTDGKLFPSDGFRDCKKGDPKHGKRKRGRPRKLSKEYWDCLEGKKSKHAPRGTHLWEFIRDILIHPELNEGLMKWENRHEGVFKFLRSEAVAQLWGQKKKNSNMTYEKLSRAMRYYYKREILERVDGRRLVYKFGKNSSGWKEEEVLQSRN
# Procedure, shortened: as §1
# CRX = CRX (Homo sapiens, UniProt O43186 1-299); conditions: protein: recombinant; tags: N-terminal GST; dsDNA, one strand shown
# Procedure, shortened: as §1
# ETV1 = ETV1 (Homo sapiens, UniProt P50549 1-477); conditions: protein: recombinant; tags: N-terminal GST; dsDNA, one strand shown
# Procedure, shortened: as §1
# Chain of ELF1 (P32519 whole entry): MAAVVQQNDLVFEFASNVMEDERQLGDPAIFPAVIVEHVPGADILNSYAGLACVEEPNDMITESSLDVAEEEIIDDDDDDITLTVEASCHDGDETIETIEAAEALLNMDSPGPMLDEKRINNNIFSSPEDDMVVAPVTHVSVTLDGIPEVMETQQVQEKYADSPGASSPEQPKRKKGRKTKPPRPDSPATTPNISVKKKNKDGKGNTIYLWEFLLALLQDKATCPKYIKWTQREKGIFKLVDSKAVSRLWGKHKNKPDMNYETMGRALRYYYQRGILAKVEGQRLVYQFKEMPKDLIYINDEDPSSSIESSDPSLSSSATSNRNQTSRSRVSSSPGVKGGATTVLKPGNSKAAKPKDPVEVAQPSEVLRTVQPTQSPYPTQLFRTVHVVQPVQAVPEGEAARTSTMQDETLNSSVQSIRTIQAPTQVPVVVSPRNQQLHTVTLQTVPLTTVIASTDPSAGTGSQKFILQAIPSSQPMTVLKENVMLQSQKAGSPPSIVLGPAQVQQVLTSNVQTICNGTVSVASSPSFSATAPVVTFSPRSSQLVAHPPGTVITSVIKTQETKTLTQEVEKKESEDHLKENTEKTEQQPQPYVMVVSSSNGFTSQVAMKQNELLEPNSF
# Chain of ETV5 (P41161 whole entry): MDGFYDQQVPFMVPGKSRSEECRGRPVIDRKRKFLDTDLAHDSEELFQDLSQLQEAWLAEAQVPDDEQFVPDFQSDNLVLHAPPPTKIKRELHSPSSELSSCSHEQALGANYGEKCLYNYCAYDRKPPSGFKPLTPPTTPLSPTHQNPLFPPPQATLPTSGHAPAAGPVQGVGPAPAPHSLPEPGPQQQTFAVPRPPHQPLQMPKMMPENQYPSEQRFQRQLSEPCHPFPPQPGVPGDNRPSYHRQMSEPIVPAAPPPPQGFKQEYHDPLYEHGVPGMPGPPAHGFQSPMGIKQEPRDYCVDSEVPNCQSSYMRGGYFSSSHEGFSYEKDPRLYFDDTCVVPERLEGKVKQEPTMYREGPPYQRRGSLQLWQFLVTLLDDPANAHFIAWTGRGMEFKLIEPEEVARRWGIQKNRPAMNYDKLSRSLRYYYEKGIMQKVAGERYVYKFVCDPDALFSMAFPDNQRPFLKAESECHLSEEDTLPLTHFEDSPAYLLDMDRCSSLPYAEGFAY
# Chain of CRX (O43186 whole entry): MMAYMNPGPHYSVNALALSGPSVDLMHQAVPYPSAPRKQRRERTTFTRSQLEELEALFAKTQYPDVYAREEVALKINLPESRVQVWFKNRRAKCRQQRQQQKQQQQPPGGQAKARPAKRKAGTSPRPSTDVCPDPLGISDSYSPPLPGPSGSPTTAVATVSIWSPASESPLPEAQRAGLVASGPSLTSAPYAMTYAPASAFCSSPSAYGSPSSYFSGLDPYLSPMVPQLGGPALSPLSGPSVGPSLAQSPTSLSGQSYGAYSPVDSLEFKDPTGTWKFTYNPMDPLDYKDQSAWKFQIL
# Chain of ELF4 (Q99607 whole entry): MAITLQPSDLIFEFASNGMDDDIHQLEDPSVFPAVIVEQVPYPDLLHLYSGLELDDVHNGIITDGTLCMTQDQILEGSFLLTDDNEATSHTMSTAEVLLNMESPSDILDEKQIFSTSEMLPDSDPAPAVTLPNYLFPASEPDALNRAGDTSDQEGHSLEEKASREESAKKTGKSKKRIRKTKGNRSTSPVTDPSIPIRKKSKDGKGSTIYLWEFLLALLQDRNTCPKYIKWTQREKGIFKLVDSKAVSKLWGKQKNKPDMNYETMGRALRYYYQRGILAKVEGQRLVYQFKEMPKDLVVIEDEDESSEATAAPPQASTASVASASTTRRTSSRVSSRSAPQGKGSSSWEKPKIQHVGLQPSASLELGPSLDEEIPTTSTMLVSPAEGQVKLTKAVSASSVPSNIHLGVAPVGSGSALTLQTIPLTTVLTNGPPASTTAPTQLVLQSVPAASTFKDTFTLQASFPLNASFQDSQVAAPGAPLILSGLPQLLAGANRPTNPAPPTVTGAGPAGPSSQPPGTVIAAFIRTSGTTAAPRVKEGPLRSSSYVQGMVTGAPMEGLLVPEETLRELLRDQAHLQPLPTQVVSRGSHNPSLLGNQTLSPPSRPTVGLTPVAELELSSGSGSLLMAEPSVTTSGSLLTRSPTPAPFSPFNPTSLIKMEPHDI
# Chain of SPIB (Q01892 whole entry): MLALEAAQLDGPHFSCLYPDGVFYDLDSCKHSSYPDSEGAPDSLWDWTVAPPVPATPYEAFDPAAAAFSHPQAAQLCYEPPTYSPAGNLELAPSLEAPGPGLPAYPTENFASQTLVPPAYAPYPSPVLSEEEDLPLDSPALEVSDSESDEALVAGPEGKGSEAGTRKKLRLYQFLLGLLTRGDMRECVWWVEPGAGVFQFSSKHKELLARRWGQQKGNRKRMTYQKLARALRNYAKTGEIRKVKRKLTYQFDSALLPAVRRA
# Chain of HSF1 (Q00613 whole entry): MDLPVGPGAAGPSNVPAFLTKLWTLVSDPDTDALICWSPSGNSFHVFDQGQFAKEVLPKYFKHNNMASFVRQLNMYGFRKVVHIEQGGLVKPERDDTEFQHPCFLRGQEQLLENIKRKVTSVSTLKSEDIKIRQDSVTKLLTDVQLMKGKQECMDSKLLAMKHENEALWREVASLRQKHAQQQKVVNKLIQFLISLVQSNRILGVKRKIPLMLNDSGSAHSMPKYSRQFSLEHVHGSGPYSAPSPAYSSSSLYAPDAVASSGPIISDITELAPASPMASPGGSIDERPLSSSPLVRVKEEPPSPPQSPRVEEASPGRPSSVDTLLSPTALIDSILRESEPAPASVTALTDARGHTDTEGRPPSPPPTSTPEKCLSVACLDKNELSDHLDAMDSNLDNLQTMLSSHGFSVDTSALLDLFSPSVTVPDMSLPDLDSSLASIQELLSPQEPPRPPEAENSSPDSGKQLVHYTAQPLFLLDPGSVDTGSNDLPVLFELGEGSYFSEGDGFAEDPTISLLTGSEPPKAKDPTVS
# Chain of ETV1 (P50549 whole entry): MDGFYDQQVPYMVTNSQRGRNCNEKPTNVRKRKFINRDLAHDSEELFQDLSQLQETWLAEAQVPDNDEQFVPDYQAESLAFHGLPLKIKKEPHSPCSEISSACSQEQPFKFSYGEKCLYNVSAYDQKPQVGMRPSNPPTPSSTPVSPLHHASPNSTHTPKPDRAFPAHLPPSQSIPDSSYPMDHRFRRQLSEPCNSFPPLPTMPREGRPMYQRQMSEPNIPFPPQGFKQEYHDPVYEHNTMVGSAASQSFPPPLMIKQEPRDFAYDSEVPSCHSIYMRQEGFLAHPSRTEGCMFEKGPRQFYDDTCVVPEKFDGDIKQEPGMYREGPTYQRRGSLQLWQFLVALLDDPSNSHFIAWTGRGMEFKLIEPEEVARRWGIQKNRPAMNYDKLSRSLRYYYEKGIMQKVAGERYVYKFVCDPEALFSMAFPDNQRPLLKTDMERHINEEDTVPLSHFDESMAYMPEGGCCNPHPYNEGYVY
sequence,measurement,setting,value
TTAATG,binding signal,FLI1,"1.24 fold enrichment (6-mer frequency, TF over GST control)"
same,binding signal,ELK1,"1.27 fold enrichment (6-mer frequency, TF over GST control)"
same,binding signal,GABPA,"1.3 fold enrichment (6-mer frequency, TF over GST control)"
same,binding signal,ERG,"1.14 fold enrichment (6-mer frequency, TF over GST control)"
same,binding signal,ELF1,"1.17 fold enrichment (6-mer frequency, TF over GST control)"
same,binding signal,EHF,"1.19 fold enrichment (6-mer frequency, TF over GST control)"
same,binding signal,SPI1,"1.24 fold enrichment (6-mer frequency, TF over GST control)"
same,binding signal,SPIB,"1.2 fold enrichment (6-mer frequency, TF over GST control)"
same,binding signal,ELK3,"1.14 fold enrichment (6-mer frequency, TF over GST control)"
same,binding signal,FEV,"1.12 fold enrichment (6-mer frequency, TF over GST control)"
same,binding signal,ETV5,"1.27 fold enrichment (6-mer frequency, TF over GST control)"
same,binding signal,HSF1,"1.89 fold enrichment (6-mer frequency, TF over GST control)"
same,binding signal,SPIC,"1.24 fold enrichment (6-mer frequency, TF over GST control)"
same,binding signal,ELF4,"1.26 fold enrichment (6-mer frequency, TF over GST control)"
same,binding signal,ELK4,"1.21 fold enrichment (6-mer frequency, TF over GST control)"
same,binding signal,ETV2,"1.31 fold enrichment (6-mer frequency, TF over GST control)"
same,binding signal,ELF3,"1.21 fold enrichment (6-mer frequency, TF over GST control)"
same,binding signal,CRX,"2.75 fold enrichment (6-mer frequency, TF over GST control)"
same,binding signal,ETV1,"1.29 fold enrichment (6-mer frequency, TF over GST control)"
